# From PubChem BioAssay
# Where “and” joins values, the source holds several entries; their conditions need not be identical. Equal values may be shown once. The source holds several records for some structures; these can differ, active in one and inactive in another. Calls of active or inactive are those of the source.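 The calls were made as follows, unless noted: active = normalized viability below 100% at a tested concentration; inactive = the rest.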
# How the values were obtained:
# [1] = P. berghei load reduction in hepatocytes – cell-based, HepG2, luciferase luminescence, HepG2 viability, primary screen (AID 624349; in the data active = parasite load remaining mostly below about 12%, no sharp cut-off; inactive = mostly above about 10%;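 also: 100% = mean of DMSO negative control wells on the same plate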); conditions: P. berghei liver stage in HepG2, luciferase luminescence, concentration not given here; parasite load remaining: stronger effect = lower value; viability: measured here: HepG2 viability without parasites
# [2] = Wnt pathway potentiators raising nuclear beta-catenin – imaging, WNT3A-conditioned medium, mouse C2C12, NPC library, primary screen (AID 1117326; in the data active = nuclear beta-catenin stimulation mostly above about 4.2%, no sharp cut-off; inactive = mostly below about 10%); conditions: stronger effect = higher value
# [3] = stimulators of insulin release from INS-1E, primary screen, cell-based, 5 mM glucose, NPC library (AID 1117329;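 active = compound raises insulin release from rat beta cells at 5 mM glucose, no numeric limit stated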); conditions: rat INS-1E insulin secretion, at 10 µM, stronger effect = higher value
# [4] = growth inhibition of GSK3B-pretreated HCT116 cells – cell-based, CellTiter-Glo, 0.2 to 20 µM (AID 1117336;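 active = compounds lowering colon cancer cell viability after pretreatment blocking the GSK3B kinase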); conditions: HCT116 viability after GSK3B inhibitor, at 20 µM, stronger effect = higher value
# [5] = inhibition of endothelial tube formation, primary screen, imaging, VEGF stimulated, CD31 staining, tube area, NPC library (AID 1117340;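 active = compound that reduces growth-factor-driven endothelial tube area in a mixed cell culture, no cutoff stated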); conditions: VEGF-stimulated ADSC/ECFC co-culture, at 10 µM, stronger effect = higher value
# [6] = GLP1 release stimulators, primary, NCI-H716, NPC library (AID 1117341;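 active = compound raises GLP1 secretion from the human gut endocrine cells, with no numeric limit stated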); conditions: NCI-H716 cells, at 10 µM, stronger effect = higher value
# [7] = HCT116 colon cancer cell growth inhibition, primary screen, CellTiter-Glo luminescence, NPC library (AID 1117342;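 active = compounds that lower survival of HCT116 colon cancer cells in the luminescence readout, no numeric limit stated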); conditions: at 20 µM (top of the series)
# [8] = reduced SW480 viability measured with CellTiter-Glo, NPC library, primary (AID 1117343;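 active = compounds that lower viability of the colon cancer cells in the luminescence readout, with no numeric limit stated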); conditions: CellTiter-Glo luminescence; at 20 µM (top of the series) unless noted
# [9] = NPC library primary testing for decreased DLD-1 cell viability via CellTiter-Glo (AID 1117346;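 active = compounds that lower survival of DLD-1 colon cancer cells in the luminescence readout, no cutoff given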); conditions: DLD-1 viability, CellTiter-Glo luminescence; at 20 µM (top of the series)
# [10] = EMT-state selective cytotoxicity in co-culture – imaging, PC-3E GFP, TEM4-18 mCherry, primary screen (AID 1345086;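 active = compounds killing one labelled cell type while sparing the other, by normalised counts and ratio limits, not self-fluorescent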;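 as to all read-outs here: cells exposed to compound for 72 h before imaging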;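 as to red/green cell ratio (normalised): normalised mesenchymal count divided by normalised epithelial count so high means epithelial killing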); conditions: PC-3E GFP / TEM4-18 mCherry co-culture, imaging cell counts, at 1 µM; for red/green cell ratio (normalised): actives lie on both sides, counts scaled to control wells, 1 = unselective
# [11] = viability loss with induced miR-34 in A549 – imaging, A549 dox-inducible miR-34, nuclei and caspase counts, primary screen (AID 1347080;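 active = compounds whose cell count with miR-34 switched on is under 0.7 times the count with it off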); conditions: A549 miR-34 inducible, Hoechst nuclei count, 48 h
# [12] = MELAS cybrid and Rieske KO viability enhancers – cell-based, MELAS cybrids, Rieske KO mouse fibroblasts, CellTiter-Glo, primary screen (AID 1508586;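 active = mean z-score across replicates of 1.96 or higher in either the MELAS or the Rieske mutant cell line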;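 also: z relative to plate mean and SD of compound and empty wells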); conditions: low glucose
# [13] = growth inhibition, single agent or in combination, cell-based, chromothripsis tumors, cisplatin or BGB combos (AID 1671449; in the data active = inhibition above about 80%;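 also: cells exposed for 96 hours; 0% = vehicle DMSO and 100% = killing by high DMSO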); conditions: LFS_MB_P medulloblastoma cells
# [14] = growth inhibition, single agent and combos, cell-based, chromothripsis tumors, cisplatin or BGB combos (AID 1671450; in the data active = inhibition above about 80%;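 also: cells exposed to compound for four days; 0% = vehicle DMSO and 100% = cell killing by high DMSO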); conditions: HDN33 neuroblastoma cells, stronger effect = higher value
# [15] = growth inhibition, single agents and combos, ICB984, cell-based, cisplatin or BGB combos, synergistic combos for chromothripsis tumors (AID 1671451; call rule not given here;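 also: cells exposed for 96 hours before readout; 0% = vehicle DMSO and 100% = killing by high DMSO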); conditions: ICB984 medulloblastoma cells, drug combinations, stronger effect = higher value
# [16] = growth inhibition, single agents and combos, HTB85, cell-based, BGB or cisplatin IC20 combos, synergistic combos for chromothripsis tumors (AID 1671453; in the data active = inhibition above about 80%;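 also: cells exposed for 96 hours before readout; 0% = vehicle DMSO and 100% = high DMSO killing control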); conditions: HTB85 osteosarcoma cells, drug combinations, stronger effect = higher value
# [17] = growth inhibition, MDA-MB-436, cell-based, BGB or cisplatin combos, synergistic combos for chromothripsis tumors (AID 1671458; call rule not given here;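 also: cells exposed for 96 hours; 0% = vehicle DMSO and 100% = killing by high DMSO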); conditions: MDA-MB-436 breast carcinoma growth inhibition, drug combinations, stronger effect = higher value
# [18] = biological target: NAD(+) hydrolase SARM1 (Homo sapiens) (UniProt Q6SZW1); test: blocking NAD cleavage by SARM1 SAM-TIR – cell lysate, NAD-Glo luminescence (AID 1508614;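 active = compound whose remaining NAD level is above about 45 nM, limit read from the data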;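 also: higher remaining NAD means stronger inhibition of SARM1 NADase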); conditions: SAM-TIR HEK293T lysate NADase, at 1 µM, stronger effect = higher value
# Sequence of NAD(+) hydrolase SARM1 (Homo sapiens) (Q6SZW1 whole entry, looked up): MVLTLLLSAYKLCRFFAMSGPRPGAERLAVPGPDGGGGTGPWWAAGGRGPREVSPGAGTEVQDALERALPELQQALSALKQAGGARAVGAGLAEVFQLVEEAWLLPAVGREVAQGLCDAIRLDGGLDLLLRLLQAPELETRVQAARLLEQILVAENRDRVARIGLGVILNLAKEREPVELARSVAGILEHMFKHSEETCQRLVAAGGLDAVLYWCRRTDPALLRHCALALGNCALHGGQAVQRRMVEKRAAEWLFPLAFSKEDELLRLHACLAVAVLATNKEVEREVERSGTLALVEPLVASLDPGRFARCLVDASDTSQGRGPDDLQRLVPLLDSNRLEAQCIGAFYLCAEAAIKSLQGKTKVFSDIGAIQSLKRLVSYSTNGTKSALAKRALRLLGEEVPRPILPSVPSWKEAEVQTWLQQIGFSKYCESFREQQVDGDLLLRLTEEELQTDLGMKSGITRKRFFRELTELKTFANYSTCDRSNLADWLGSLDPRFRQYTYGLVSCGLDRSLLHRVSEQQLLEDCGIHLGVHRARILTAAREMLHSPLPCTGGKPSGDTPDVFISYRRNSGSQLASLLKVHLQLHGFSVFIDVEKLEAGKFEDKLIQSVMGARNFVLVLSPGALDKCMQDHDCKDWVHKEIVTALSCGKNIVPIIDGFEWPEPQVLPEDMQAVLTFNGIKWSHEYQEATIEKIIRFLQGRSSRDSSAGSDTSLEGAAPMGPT
# [19] = drug combination growth inhibition, ovarian cancer – cell-based, oncology-focused library, rucaparib conditional, profiling panel (AID 1508598); conditions: patient-derived ovarian cancer cells, CellTiter-Glo viability, 144 h, stronger effect = lower value
# [20] = measured here: epithelial PC-3E GFP cell survival
# [21] = measured here: mesenchymal TEM4-18 mCherry cell survival
# [22] = stronger effect = lower value, cell number ratio, induced over uninduced
# [23] = measured here: relative caspase fold change +Dox/-Dox
# [24] = measured here: total cells with miR-34 induction, stronger effect = lower value
# [25] = measured here: total cells without miR-34 induction
# [26] = MELAS cybrid survival, CellTiter-Glo 48 h, stronger effect = higher value
# [27] = Rieske KO mouse fibroblast survival, CellTiter-Glo 72 h
structure (smiles),measurement,setting,value
CN1CCN(c2c(F)cc3c(=O)c(C(=O)O)cn(CCF)c3c2F)CC1,parasite load remaining,[1],13% (inactive)
same,viability,[1],62.5%
same,nuclear beta-catenin stimulation,[2]; at 10 µM,0.3% (inactive)
same,nuclear beta-catenin stimulation,"[2]; stimulation, at 2 µM",0.9%
same,insulin secretion stimulation,[3],-1% (inactive)
same,viability decrease,[4],-13.8% (inactive)
same,tube area decrease,[5],12.8% (inactive)
same,GLP1 secretion stimulation,[6],7.1% (inactive)
same,inhibition of viability,[7],4.1% (inactive)
same,viability decrease (inhibition),[8],4.9% (inactive)
same,viability decrease (inhibition),[9],-10.7% (inactive)
same,red/green cell ratio (normalised),[10],1.08 (inactive)
same,normalised cell number,[10]; [20],1.16
same,normalised cell number,[10]; [21],1.24
same,fold change,[11]; [22],0.864 (inactive)
same,fold change,[11]; [23],1.53
same,cell count,[11]; [24],9860
same,cell count,[11]; [25],11400
same,z-score,[12]; [26],-0.514 (inactive) and -0.443 (inactive)
same,z-score,[12]; [27],-0.857 and -0.453
same,inhibition,"[13]; at 0.5 µM, stronger effect = higher value",2.95% (inactive)
same,inhibition,"[13]; measured here: combination with BGB IC20, at 0.005 µM",20.9%
same,inhibition,"[13]; measured here: combination with BGB IC40, at 0.005 µM",16.6%
same,inhibition,"[13]; measured here: combination with BGB IC40, at 0.05 µM",22.7%
same,inhibition,"[13]; measured here: combination with cisplatin, at 0.5 µM, stronger effect = higher value",-9.55%
same,inhibition,"[13]; measured here: combination with cisplatin, at 5 µM, stronger effect = higher value",1.02%
same,inhibition,"[14]; BGB combo, at 5 µM",17.4%
same,inhibition,[14]; at 0.5 µM,15.1% (inactive)
same,inhibition,"[14]; cisplatin combo, at 5 µM",34.1%
same,inhibition,"[14]; measured here: with BGB IC20 combination, at 0.5 µM",12.4%
same,inhibition,"[14]; measured here: with cisplatin IC20 combination, at 0.5 µM",22.9%
same,inhibition,"[14]; single agent, at 5 µM",6.61%
same,inhibition,"[15]; BGB IC20 combo, at 0.005 µM",3.45%
same,inhibition,"[15]; BGB IC40 combo, at 0.005 µM",12%
same,inhibition,"[15]; BGB IC40 combo, at 0.05 µM",3.66%
same,inhibition,[15]; at 0.5 µM,-15.4% (inactive)
same,inhibition,"[15]; cisplatin combo, at 0.05 µM",0.969%
same,inhibition,"[15]; cisplatin combo, at 0.5 µM",-17.2%
same,inhibition,"[15]; cisplatin combo, at 5 µM",-29.4%
same,inhibition,"[15]; measured here: 5 uM single agent, at 5 µM",-20.3%
same,inhibition,[16]; at 0.5 µM,2.85% (inactive)
same,inhibition,"[16]; measured here: with BGB IC20, at 0.5 µM",3.83%
same,inhibition,"[16]; measured here: with BGB IC20, at 5 µM",4.56%
same,inhibition,"[16]; measured here: with cisplatin IC20, at 0.5 µM",-12%
same,inhibition,"[16]; measured here: with cisplatin IC20, at 5 µM",-2.52%
same,inhibition,"[16]; single agent, at 5 µM",7.25%
same,inhibition,[17]; at 0.5 µM,2.48% (inactive)
same,inhibition,"[17]; measured here: BGB combination, at 0.5 µM",6.04%
same,inhibition,"[17]; measured here: BGB combination, at 5 µM",-1.46%
same,inhibition,"[17]; measured here: cisplatin combination, at 0.5 µM",-0.921%
same,inhibition,"[17]; measured here: cisplatin combination, at 5 µM",-0.504%
COc1cccc2c1C(=O)c1c(O)c3c(c(O)c1C2=O)C[C@@](O)(C(C)=O)C[C@@H]3O[C@H]1C[C@H](N)[C@H](O)[C@H](C)O1,parasite load remaining,[1],-58.1% (inactive) and -0.15% (inactive) and 3.79% (active)
same,viability,[1],28.9% and 25.6% and 228%
same,nuclear beta-catenin stimulation,[2]; at 10 µM,61.7% (active)
same,nuclear beta-catenin stimulation,"[2]; stimulation, at 2 µM",102%
same,insulin secretion stimulation,[3],-0.6% (inactive)
same,viability decrease,[4],65.5% (active)
same,tube area decrease,[5],-9.1% (active)
same,GLP1 secretion stimulation,[6],3.4% (inactive)
same,inhibition of viability,[7],88.6% (active)
same,viability decrease (inhibition),[8],127% (active)
same,viability decrease (inhibition),[9],93.9% (active)
same,red/green cell ratio (normalised),[10],2.72 (active)
same,normalised cell number,[10]; [20],0.23
same,normalised cell number,[10]; [21],0.62
same,fold change,[11]; [22],0.88 (inactive) and 0.929 (inactive) and 0.993 (inactive)
same,fold change,[11]; [23],0.91 and 1.93 and 1.28
same,cell count,[11]; [24],2140 and 2610 and 2580
same,cell count,[11]; [25],2420 and 2800 and 2590
same,z-score,[12]; [26],-1.94 (inactive) and 4.97 (active)
same,z-score,[12]; [27],-1.44 and -0.671
same,remaining NAD,[18],10 nM (inactive)
O=C(CCCCCCC(=O)Nc1ccccc1)NO,nuclear beta-catenin stimulation,[2]; at 10 µM,7.6% (inactive)
same,nuclear beta-catenin stimulation,"[2]; stimulation, at 2 µM",7.1%
same,insulin secretion stimulation,[3],-1.2% (inactive)
same,viability decrease,[4],53.5% (active)
same,tube area decrease,[5],103% (active)
same,GLP1 secretion stimulation,[6],0.5% (inactive)
same,inhibition of viability,[7],108% (active)
same,viability decrease (inhibition),[8],110% (active)
same,viability decrease (inhibition),[9],58% (active)
same,red/green cell ratio (normalised),[10],1.29 (inactive)
same,normalised cell number,[10]; [20],0.33
same,normalised cell number,[10]; [21],0.42
same,fold change,[11]; [22],1.09 (inactive) and 1.01 (inactive) and 0.979 (inactive)
same,fold change,[11]; [23],0.756 and 1.04 and 1.07
same,cell count,[11]; [24],1690 and 5020 and 1390
same,cell count,[11]; [25],1540 and 4980 and 1420
same,z-score,[12]; [26],0.575 (inactive) and -2.2 (inactive)
same,z-score,[12]; [27],0.979 and -1.4
same,viability,"[19]; at 0.000305 µM, OCI-C5x cells, with rucaparib 10 µM, 100% = cells with rucaparib alone",108% (inactive)
same,viability,"[19]; at 0.000305 µM, OCI-C5x cells, without rucaparib",108% (inactive)
same,viability,"[19]; at 0.000305 µM, OCI-P5x cells, with rucaparib 20 µM, 100% = cells with rucaparib alone",87.7% (active)
same,viability,"[19]; at 0.000305 µM, OCI-P5x cells, without rucaparib",91.8% (active)
same,viability,"[19]; at 0.00122 µM, OCI-C5x cells, with rucaparib 10 µM, 100% = cells with rucaparib alone",112% (inactive)
same,viability,"[19]; at 0.00122 µM, OCI-C5x cells, without rucaparib",106% (inactive)
same,viability,"[19]; at 0.00122 µM, OCI-P5x cells, with rucaparib 20 µM, 100% = cells with rucaparib alone",83% (active)
same,viability,"[19]; at 0.00122 µM, OCI-P5x cells, without rucaparib",97.1% (active)
same,viability,"[19]; at 0.00488 µM, OCI-C5x cells, with rucaparib 10 µM, 100% = cells with rucaparib alone",113% (inactive)
same,viability,"[19]; at 0.00488 µM, OCI-C5x cells, without rucaparib",110% (inactive)
same,viability,"[19]; at 0.00488 µM, OCI-P5x cells, with rucaparib 20 µM, 100% = cells with rucaparib alone",109% (inactive)
same,viability,"[19]; at 0.00488 µM, OCI-P5x cells, without rucaparib",96.9% (active)
